{"source": "PubChem BioAssay AID463173", "about": "(ICCB-Longwood Screening Facility, Harvard Medical School, 2010)", "note": "Screen size: about 52,000 compounds; about 4,300 (8.3%) were called active. This excerpt belongs to a sample that is enriched for actives. Unmarked numbers belong to inactive results. Cut-off read from the data, not from the text of the source: active = survival mostly below about 52% (no sharp cut-off); inactive = mostly above about 56%."}
{"tested_on": "DeltatarO mutant", "experiment": "S. aureus survival, RN4220 and DeltatarO strains – OD600, teichoic acid synthesis inhibitors, primary screen (AID 463173)", "conditions": "S. aureus RN4220 wild type/DeltatarO growth, OD600, 18 h, stronger effect = lower value, screened at 18.75 µg/mL (by protocol)"}
{"smiles": "Cc1cc(C(=O)O)on1", "survival": "83%"}
{"smiles": "Cc1c(CNCc2ccc(Cl)cc2)c(C(=O)O)c(C)n1Cc1ccc(F)cc1", "survival": "77%"}
{"smiles": "CCN(CC)C(=O)C1CCN(Cc2ccccc2F)CC1", "survival": "99%"}
{"smiles": "COc1ccc(-n2ncc(C(=O)NCCN3CCOCC3)c2C2CCN(C(=O)OC(C)(C)C)CC2)cc1", "survival": "119%"}
{"smiles": "Cc1ccc2nc(N(Cc3cccnc3)C(=O)c3cccs3)sc2c1", "survival": "71%"}
{"smiles": "CCCN(C(=O)Cn1ncc2c([nH]c3ccccc32)c1=O)c1ccc(F)cc1", "survival": "101%"}
{"smiles": "Cc1ccc(Cl)cc1NC(=O)Cn1c(=O)n(CCC(=O)N2CCc3ccccc3C2)c(=O)c2ccccc21", "survival": "102%"}
{"smiles": "Cn1nc(-c2ccc(OCC(=O)Nc3ccccc3)cc2)c2ccccc2c1=O", "survival": "47%"}
{"smiles": "CN(C)c1ccc(NC(=O)Cn2c(SCc3ccc(F)cc3)nc3ccncc32)cc1", "survival": "72%"}
{"smiles": "Cc1ccc(CSc2n[nH]c(-c3ccccc3O)n2)cc1", "survival": "62%"}
{"smiles": "CNS(=O)(=O)c1cn(CC(=O)Nc2ccc(C)cc2C)cc1S(=O)(=O)NC", "survival": "117%"}
{"smiles": "CCOC(=O)c1c(C)[nH]c(C)c1S(=O)(=O)NCC(=O)Nc1ccc(C)cc1C", "survival": "72%"}
{"smiles": "Cc1cccc(C)c1NC(=O)CSc1nc2ncccc2o1", "survival": "79%"}
{"smiles": "O=C(Nc1nnc(S(=O)(=O)N2CCCCC2)s1)c1ccccc1Br", "survival": "61%"}
{"smiles": "CCOc1ccc(C2c3c(oc4ccc(C)cc4c3=O)C(=O)N2c2nc(C)c(C)s2)cc1OC", "note": "(centres undefined)", "survival": "170%"}
{"smiles": "CCOc1ccccc1NS(=O)(=O)c1cnc(N)nc1", "survival": "-1% (active)"}
{"smiles": "Cc1ccc(Cn2c(CNC(=O)Cc3cccc([N+](=O)[O-])c3)nc3cccnc32)cc1", "survival": "70%"}
{"smiles": "O=C(c1cn(CCOc2ccc(Cl)cc2)c2ccccc12)C1CCCCC1", "survival": "14% (active)"}
{"smiles": "Cc1ccc2c(c1)C(=O)OC(C(=O)Nc1ccc(C(=O)O)cc1)C2", "note": "(centres undefined)", "survival": "65%"}
{"smiles": "CCOc1cccc2sc(NC(=O)c3ccc(S(=O)(=O)N4CCCCC4C)cc3)nc12", "note": "(centres undefined)", "survival": "37% (active)"}
{"smiles": "CCN(CC)CCCNC(=O)c1sc2nc3n(c(=O)c2c1C)CCCCC3", "survival": "111%"}
{"smiles": "COC(=O)c1sccc1S(=O)(=O)N(CC(=O)NCc1ccccc1)c1ccc(C)cc1", "survival": "95%"}
{"smiles": "Nc1nc(CC(=O)NN=C2CCCCCC2)cs1", "survival": "65%"}
{"smiles": "CC(C(=O)Nc1ccccc1C(F)(F)F)n1nnc2sc3c(c2c1=O)CCCC3", "note": "(centres undefined)", "survival": "81%"}
{"smiles": "Cc1ccc(C(=O)CSc2nnc3ccc4ccccc4n23)cc1", "survival": "60%"}
{"smiles": "CCOC(=O)c1cnc2ccccc2c1NCCc1ccc(OC)c(OC)c1", "survival": "33% (active)"}
{"smiles": "COC(=O)c1ccccc1NC(=O)c1cnc2c(-c3cccc(C)c3)c(C)nn2c1C", "survival": "128%"}
{"smiles": "Cn1cc(C(=O)NCCc2ccccc2)c(=O)c2cc(S(=O)(=O)N3CCCCCC3)ccc21", "survival": "68%"}
{"smiles": "O=C(NCCc1ccccc1Cl)c1ccc2c(c1)nc1n2CCCCC1", "survival": "80%"}
{"smiles": "Cc1cc(Nc2ccc(F)cc2)n2c(nc3ccccc32)c1C#N", "survival": "89%"}
{"smiles": "CCN1CCN(C(=O)c2ccc(S(=O)(=O)N(CC)CC)cc2)CC1", "survival": "85%"}
{"smiles": "Cc1cccc(-c2noc(CN(C(=O)COc3ccc(C(C)C)cc3)C(C)C)n2)c1", "survival": "11% (active)"}
{"smiles": "Cc1cccc(C(=O)N2CCc3cc(CNS(=O)(=O)c4cccs4)ccc32)c1", "survival": "74%"}
{"smiles": "Cc1ccc2nc(-c3ccsc3)c(Nc3ccc(C(C)C)cc3)n2c1", "survival": "124%"}
{"smiles": "Cc1ccc(Cl)cc1N1CCN(C(=O)C2CCN(S(=O)(=O)c3c(C)noc3/C=C/c3ccccc3F)CC2)CC1", "survival": "72%"}
{"smiles": "CCC(=O)Nc1ccc2nc(SCc3ccc(C)cc3)sc2c1", "survival": "84%"}
{"smiles": "CCCOc1cccc(NC(=O)c2c(-c3ccccc3Cl)noc2C)c1", "survival": "37% (active)"}
{"smiles": "COc1ccc(CNC(=O)CCn2c(=O)c3cccn3c3ccc(F)cc32)cc1OC", "survival": "91%"}
{"smiles": "COc1ccccc1CNC(=O)c1cnc2sc(N3CCCCC3)nn2c1=O", "survival": "66%"}
{"smiles": "O=C(c1ccc2c(c1)N(Cc1ccc(Cl)cc1)C(=O)c1ccccc1S2(=O)=O)N1CCCCCC1", "survival": "64%"}
{"smiles": "CCOC(=O)c1c(-c2ccc(C)cc2)csc1NC(=O)c1nc(SC(C)C)ncc1Cl", "survival": "61%"}
{"smiles": "CCCCC1CCC(CCCC(C)CCC(=O)O)CC1", "note": "(centres undefined)", "survival": "-4% (active)"}
{"smiles": "CC(C)CCNC(=O)c1ccc(Cn2c(=O)c3cccn3c3cccnc32)cc1", "survival": "64%"}
{"smiles": "Cc1ccc(NC(=O)CSc2nnc(-c3ccc([N+](=O)[O-])cc3)o2)c(C)c1", "survival": "73%"}
{"smiles": "Cc1cc(C)c(S(=O)(=O)NCC(c2ccc(N(C)C)cc2)N2CCOCC2)c(C)c1", "note": "(centres undefined)", "survival": "69%"}
{"smiles": "COc1ccc(CNC(=O)CN(c2cc(C)cc(C)c2)S(=O)(=O)c2c(C)[nH]c(=O)[nH]c2=O)cc1", "survival": "86%"}
{"smiles": "COc1ccccc1-c1cc(C(=O)NCc2ccccc2)c2c(-c3ccc(C)cc3)[nH]nc2n1", "survival": "80%"}
{"smiles": "Cc1ccc(Cl)cc1NC(=O)C1CCN(C(=O)c2cnn(-c3ccccc3)c2-n2cccc2)CC1", "survival": "71%"}
{"smiles": "O=C(c1cc2ccccc2oc1=O)N(Cc1ccc(F)cc1)C1CC1", "survival": "88%"}
{"smiles": "CCc1nn2c(=O)cc(COC(=O)Cc3ccccc3)nc2s1", "survival": "72%"}
{"smiles": "Cc1ccc2c(CN3CCN(C(=O)c4ccc(F)cc4)CC3)cc(=O)oc2c1", "survival": "33% (active)"}
{"smiles": "CCC(C(=O)Nc1cccc(Cl)c1C)n1nc(-c2ccc(C)cc2)ccc1=O", "note": "(centres undefined)", "survival": "41% (active)"}
{"smiles": "Cc1ccc(CN2CCC(CNC(=O)Nc3cccc(C)c3C)C2)cc1", "note": "(centres undefined)", "survival": "112%"}
{"smiles": "Cc1ccc(-n2nc(C(=O)Nc3ccc(C)c(F)c3)c3c4ccccc4n(C)c3c2=O)cc1", "survival": "92%"}
{"smiles": "Cc1ccc(N(CC(C)C)S(=O)(=O)c2nnc(NC(=O)c3cccs3)s2)cc1", "survival": "34% (active)"}
{"smiles": "Cc1ccccc1OC(=O)c1snnc1C", "survival": "90%"}
{"smiles": "COc1ccc(N2C(=O)C(CC(=O)Nc3ccccc3)N(CCC3=CCCCC3)C2=O)cc1", "note": "(centres undefined)", "survival": "72%"}
{"smiles": "Cc1ccc2[nH]cc(C(c3ccccc3)c3cccs3)c2c1", "note": "(centres undefined)", "survival": "12% (active)"}
{"smiles": "COc1ccc(CCNC(=O)c2c(Nc3ccccc3C)sc(C(=O)c3ccccc3)c2N)cc1OC", "survival": "66%"}
{"smiles": "CCOc1ccc(NC(=O)c2c(NCc3cc(OC)c(OC)cc3OC)sc3c2CCCC3)cc1", "survival": "74%"}
{"smiles": "COc1ccccc1NC(=O)CSc1nc(-c2ccc(C(C)(C)C)cc2)c(C#N)c(=O)[nH]1", "survival": "52%"}
{"smiles": "CCc1ccccc1NC(=O)C1(C)Cc2ccccc2C(=O)O1", "note": "(centres undefined)", "survival": "97%"}
{"smiles": "CCCCn1c(=N)c(C(=O)NC2CCCCC2)cc2c(=O)n3cccc(C)c3nc21", "survival": "62%"}
{"smiles": "Cc1ccccc1NS(=O)(=O)c1nnc(NC(=O)c2ccccc2C)s1", "survival": "76%"}
{"smiles": "CC(C)(C)OC(=O)N1CC2C(C1)C2NC(=O)c1nsc(Cl)c1Cl", "note": "(centres undefined)", "survival": "82%"}
{"smiles": "Cc1ccc(NS(=O)(=O)c2c(C(=O)N3CCC(C)CC3)c(C)n(C)c2C)cc1Cl", "survival": "126%"}
{"smiles": "O=C(Nc1cc(C(F)(F)F)ccc1Cl)c1cnn(-c2ccccc2)c1-n1cccc1", "survival": "0% (active)"}
{"smiles": "Cc1ccc(-c2cn3c(n2)sc2cc(C(=O)NC4CCCCCC4)ccc23)cc1", "survival": "94%"}
{"smiles": "Cc1cccc(-c2nc3c4ccccc4nc(NCc4ccc(F)cc4)n3n2)c1", "survival": "84%"}
{"smiles": "CCc1cccc(CC)c1N(COC)C(=O)Cn1c(C)nc2ccccc21", "survival": "59%"}
{"smiles": "O=C(Cn1ncc2c3ccccc3n(Cc3ccc(F)cc3)c2c1=O)NC1CCCCCC1", "survival": "80%"}
{"smiles": "N#C/C(=C/c1ccc(-c2ccc(Cl)c(C(=O)O)c2)o1)C(=O)NC1CCCC1", "survival": "96%"}
{"smiles": "Cc1ccc(-c2nnn3c2nc(NCCc2ccc(Cl)cc2)c2ccccc23)cc1", "survival": "82%"}
{"smiles": "O=C(O)CCC(=O)Nc1ccncc1", "survival": "92%"}
{"smiles": "N=C(N)N1CCN(CC(O)COc2ccccc2)CC1", "note": "(centres undefined)", "survival": "84%"}
{"smiles": "CC(C)(C)c1ccc(C(=O)NCC(c2ccco2)S(=O)(=O)c2ccc(F)cc2)cc1", "note": "(centres undefined)", "survival": "126%"}
{"smiles": "CCn1c(=O)c2cc(C(=O)NCCc3cc(OC)ccc3OC)sc2c2ccccc21", "survival": "34% (active)"}
{"smiles": "CCCN1C(=O)C2(c3ccccc31)c1c(oc3ccccc3c1=O)C(=O)N2CCCOC(C)C", "note": "(centres undefined)", "survival": "48%"}
{"smiles": "Nc1c(C(=O)Nc2ccc(C(=O)O)cc2)sc2nc3c(cc12)CCCC3", "survival": "42% (active)"}
{"smiles": "Cc1cccc(-c2nc3cc(NC(=O)c4ccc(OCC(C)C)cc4)ccc3o2)c1", "survival": "113%"}
{"smiles": "COc1ccc(C(=O)N2c3ccc(C)cc3C(C)(c3ccccc3)CC2(C)C)cc1", "note": "(centres undefined)", "survival": "25% (active)"}
{"smiles": "Cc1ccc2nc(/C(C#N)=C/c3ccc(-c4cccc(Cl)c4)o3)[nH]c2c1", "survival": "6% (active)"}
{"smiles": "CC1=C(C(=O)Nc2cccc(C(F)(F)F)c2)C2(CCCCC2)OC1=O", "survival": "95%"}
{"smiles": "CCS(=O)(=O)c1ccccc1C(=O)N(Cc1cccnc1)c1nc2cc(C)c(C)cc2s1", "survival": "112%"}
{"smiles": "O=C(/C=C/c1ccccc1)C1=C(O)C(=O)N(CCO)C1c1ccc2c(c1)OCO2", "note": "(centres undefined)", "survival": "79%"}
{"smiles": "Cc1oc(-c2ccccc2)nc1C(=O)O", "survival": "72%"}
{"smiles": "Cn1c(C(=O)N2CCCC(C(=O)N3CCN(c4ccccc4)CC3)C2)cc2sccc21", "note": "(centres undefined)", "survival": "89%"}
{"smiles": "O=C(Nc1ccc(C(=O)OCc2cc(=O)n3nc(C4CC4)sc3n2)cc1)c1cccc(F)c1", "survival": "67%"}
{"smiles": "CCN(C(=O)c1cc2c(s1)-c1c(C)cccc1OC2)c1cc(C)ccc1C", "survival": "-1% (active)"}
